# From PubChem BioAssay (NCATS)
# Records with an inconclusive call do not appear. Values without a mark were called inactive. Calls of active or inactive are those of the source. The call rests on the fitted dose curve; in most records, active means well fitted inhibition curve with a large enough effect; inconclusive means small, poorly fitted or top-dose-only effect; inactive means flat fitted curve, though single readings scatter. Where a SMILES comes first, the peptide text is derived from it. Bridges are numbered along the chain shown (N, C = ends). [ ]: non-standard residue; d: D form. The star is where a group is joined. X2 = CC[C@H](C)CCCCC(=O)*; Dab = NCC[C@H](N)C(=O)O
# Tested on: astro (control astrocytes)
# Test: Drug repurposing screens with cells derived from glioblastoma tumor samples (AID 1345199); further: nearly all actives have a fitted effect of over 40% in size
# Settings: viability, ATP luminescence, 48 h; series mostly up to 45.9 µM; activity, negative = cell killing: at the top concentration
# Procedure: CD133+ cells were isolated from GBM patient biopsies and cultured as neurospheres. Neurospheres from four patients were used to screen the NCATS pharmaceutical collection (NPC) library of approved drugs and bioactive compounds. […] The neurospheres were incubated with drugs for 48 hours in 1536-well format, then assayed with an ATP content cell viability assay. […] These hits were cherry picked to confirm activity in the four original GBM lines screened plus three other slower growing GMB lines (unable to yield enough cells for a full primary screen). Variable activities of the confirmed primary hits in the different GBM patient lines were observed. The patient line 206 responded to the greatest number of compounds and line 923 responded to the least amount of active compounds.
# On the % scale 0 is the no-effect control and ±100 the full control effect; potency means the concentration at half of the fitted maximal effect.
Structure (SMILES),"activity, negative = cell killing",Potency
CCCCCCCCCCCCCCCC(=O)OC/C=C(C)/C=C/C=C(C)/C=C/C1=C(C)CCCC1(C)C,-9.19%,–
C/C=C(/CC[C@@H](C)[C@H]1CC[C@H]2C3=CC[C@H]4[C@H](C)[C@@H](O)CC[C@]4(C)[C@H]3CC[C@]12C)C(C)C,-4.53%,–
CN=C(NC)NCc1ccccc1,-10.5%,–
CCCCCCCCCCCCCCCCCC(=O)[O][Al],2.09%,–
NCCC[C@H](N)C(=O)O,-8.29%,–
CCOC(=O)Cc1cccc(-c2cc(CCCCCCc3ccc(O[C@H]4O[C@H](COC(C)=O)[C@@H](OC(C)=O)[C@H](OC(C)=O)[C@@H]4OC(C)=O)c(-c4cccc(CC(=O)OCC)c4)c3)ccc2O[C@H]2O[C@H](COC(C)=O)[C@@H](OC(C)=O)[C@H](OC(C)=O)[C@@H]2OC(C)=O)c1,-5.54%,–
CN1CC(O)c2cc(N=NC(N)=O)c(O)cc21 (stereo not given),-16.1%,–
C/C(=C(\CCOC(=O)c1ccccc1)SS/C(CCOC(=O)c1ccccc1)=C(/C)N(C=O)Cc1cnc(C)nc1N)N(C=O)Cc1cnc(C)nc1N,-18.3%,–
NCCCNCCCCNC(=O)C(O)NC(=O)CCCCCCN=C(N)N (stereo not given),2.56%,–
CCC(=O)O,-7.36%,–
COc1ccnc(CS(=O)c2nc3cc(OC(F)F)ccc3[nH]2)c1OC (stereo not given),-15.8%,–
C/C=C1\NC(=O)[C@H]2CSSCC/C=C/[C@H](CC(=O)N[C@H](C(C)C)C(=O)N2)OC(=O)C(C(C)C)NC1=O (stereo not given in full),–,0.708 µM (active)
O=C[C@H](O)[C@@H](O)[C@H](O)[C@H](O)CO,-4.09%,–
CCC(C)C(C(=O)OCC[N+](C)(CC)CC)c1ccccc1 (stereo not given),-0.527%,–
O=C(O)CC(O)(CC(=O)O)C(=O)O,-13.9%,–
C[C@H]1C[C@@H]2[C@H]([C@@H](O)C[C@@]3(C)[C@H]2CC[C@]3(O)C(=O)COC(=O)CCC(=O)O)[C@@]2(C)C=CC(=O)C=C12,-9.39%,–
CC(=O)OCC(=O)[C@@]1(O)[C@H](C)C[C@H]2[C@@H]3C[C@H](F)C4=CC(=O)C=C[C@]4(C)[C@H]3[C@@H](O)C[C@@]21C,-4.29%,–
Cc1c(O)cc2c(c1C)O[C@](C)(CCC[C@H](C)CCC[C@H](C)CCCC(C)C)CC2,-4.16%,–
O=C1O[C@H]2[C@H](O)[C@@H]1OC(O)[C@H]2O (stereo not given in full),-11.8%,–
CCOC(=O)Nc1ccc2c(c1)N(C(=O)CN(C)C)c1ccccc1CC2,-23.8% [at 91.6 µM],–

Structure (SMILES),"activity, negative = cell killing",Potency
COCC1=C(C(=O)OC(C)OC(=O)OC(C)C)N2C(=O)[C@@H](NC(=O)/C(=N\OC)c3csc(N)n3)[C@H]2SC1 (stereo not given in full),–,inactive
CC(C(=O)O)c1ccc(C2CCCCC2)c2ccccc12 (stereo not given),-11.8%,–
CCCCC(=O)O,–,inactive
OCC(O)COc1ccc(Cl)cc1 (stereo not given),10.3%,–
c1ccc2c(CCC3CCNCC3)c[nH]c2c1,-20.7%,–
Oc1cccc(-c2c3nc(c(-c4cccc(O)c4)c4ccc([nH]4)c(-c4cccc(O)c4)c4nc(c(-c5cccc(O)c5)c5ccc2[nH]5)CC4)C=C3)c1,–,25.1 µM (active)
C[C@H](/C=C/[C@H](C)C(C)(C)O)[C@H]1CC[C@H]2/C(=C/C=C3C[C@@H](O)C[C@H](O)C3)CCC[C@]12C,-8.41%,–
Cc1cccc(C)c1N(CCCc1cccnc1)C(=O)C(C)N (stereo not given),-13.5%,–
O=C1C(c2[nH]c3ccc(S(=O)(=O)O)cc3c2O)=Nc2ccc(S(=O)(=O)O)cc21,–,inactive
CS(=O)(=O)Nc1cc2occ(NC=O)c(=O)c2cc1Oc1ccccc1,0.876%,–
CO[C@@H]1[C@@H](O[C@@H]2O[C@H](C)[C@@H](O[C@H]3C[C@@](C)(O)[C@@H](OC(=O)CC(C)C)[C@H](C)O3)[C@H](N(C)C)[C@H]2O)[C@@H](CC=O)C[C@@H](C)[C@@H](O)/C=C/C=C/C[C@@H](C)OC(=O)C[C@H]1O,–,inactive
CC(=O)O[C@H]1C[C@@H]2CC[C@@H]3[C@H](CC[C@@]4(C)[C@H]3C[C@H](N3CC[N+](C)(C)CC3)[C@@H]4OC(C)=O)[C@@]2(C)C[C@@H]1N1CC[N+](C)(C)CC1,-19.5%,–
CCOC(=O)COc1ccc2c(=O)cc(-c3ccccc3)oc2c1,–,inactive
O=S(O)CO,-6.41%,–
C[N+](C)(CCCCCC[N+](C)(C)C1c2ccccc2-c2ccccc21)C1c2ccccc2-c2ccccc21,3.63%,–
CCN1CCCC1CNC(=O)c1cc(S(=O)(=O)CC)ccc1OC (stereo not given),-9.15%,–
CCN(CC)CCOC(=O)c1ccc(N)cc1Cl,-14.4%,–
O=C(CCCN1CCC(n2c(=S)[nH]c3ccccc32)CC1)c1ccc(F)cc1,-20%,–
CC[C@H](C)CCCCC(=O)N[C@@H](CCN)C(=O)N[C@H](C(=O)N[C@@H](CCN)C(=O)N[C@H]1CCNC(=O)[C@H]([C@@H](C)O)NC(=O)[C@H](CCN)NC(=O)[C@H](CCN)NC(=O)[C@H](CC(C)C)NC(=O)[C@@H](CC(C)C)NC(=O)[C@H](CCN)NC1=O)[C@@H](C)O (X2-[Dab]T[Dab][Dab][Dab][dL]L[Dab][Dab]T; lactam 4-C),-8.5%,–
O=C(Cn1cnnn1)N[C@@H]1C(=O)N2C(C(=O)O)=C(CSc3nncs3)CS[C@H]12,–,inactive
